# Hits are enriched below; roughly 27% of the tested compounds scored in any of these assays.
# CYP2C9 inhib: blocks human cytochrome P450 2C9 | AID 777 | inhibition, % at 5 µM | CYP2C9 Supersomes, luciferin-H conversion, luminescence | 96,000 tested, 20% active;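 active = blocking of liver enzyme CYP2C9 beyond about 50% at 5 µM, limit read from the data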
# Target sequence (P11712 whole entry, looked up): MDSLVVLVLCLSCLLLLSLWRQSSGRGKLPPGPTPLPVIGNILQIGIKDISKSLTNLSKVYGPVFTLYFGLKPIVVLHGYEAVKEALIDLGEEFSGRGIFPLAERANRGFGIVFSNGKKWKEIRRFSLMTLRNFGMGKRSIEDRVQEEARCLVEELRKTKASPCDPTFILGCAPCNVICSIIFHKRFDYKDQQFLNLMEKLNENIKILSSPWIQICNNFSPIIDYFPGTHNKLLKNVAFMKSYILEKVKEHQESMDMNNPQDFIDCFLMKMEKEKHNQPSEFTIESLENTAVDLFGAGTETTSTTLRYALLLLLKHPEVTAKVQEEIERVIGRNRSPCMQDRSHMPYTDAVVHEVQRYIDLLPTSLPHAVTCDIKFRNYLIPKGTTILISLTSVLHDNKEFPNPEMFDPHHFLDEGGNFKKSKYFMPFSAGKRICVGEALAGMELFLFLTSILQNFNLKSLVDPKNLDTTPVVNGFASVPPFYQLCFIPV
# CYP2C9 activ: CYP2C9 (human) activation. 96,000 tested, 1.4% active. activation factor at 5 µM. recombinant CYP2C9, luciferin-H conversion, luminescence; active compounds read high; factor 1 = untreated enzyme, 0 = blocked;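 active = activation factor of 2 or more for CYP2C9 at a 5 µM dose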;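 note: 0 = sulfaphenazole-blocked wells and 1 = vehicle-only wells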
# CYP2C19 inhib: human CYP2C19 inhibition; inhibition, % at 5 µM; 96,000 tested, 21% active; P33261; CYP2C19 Supersomes, luciferin-H EGE luminescence, 30 min;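 active = CYP2C19 inhibition above a set limit at 5 µM in the primary screen, cut at about 50% in these data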;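 note: plate controls were negative control wells for no effect and 2.5 mM tranylcypromine positive control for full effect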
# CYP2C19 act: cytochrome P450 2C19 (human) activation. P33261. recombinant CYP2C19, luciferin-H EGE luminescence; active compounds read high; 0 = fully inhibited enzyme, 1 = untreated enzyme. activation factor at 5 µM. 96,000 tested, under 10 active;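 active = activation factor of at least 2 at 5 µM in the primary screen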;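 note: 0 = wells with 2.5 mM tranylcypromine and 1 = vehicle-only wells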
# EphB4 antag: antagonists of human EphB4-ephrin-B2 interaction | AID 720 | P54760 | EphB4 LBD / TNYL-RAW-Alexa532 peptide, fluorescence polarization | inhibition, % at 7 µM | 97,000 tested, 0.15% active;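 active = inhibition above the screen-wide mean inhibition plus 3 SD, cut at about 15% in these data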;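 note: 0% = DMSO wells and 100% = excess unlabeled TNYL-RAW peptide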
# Numbers without * were called inactive; . = no result given.
SMILES,CYP2C9 inhib,CYP2C9 activ,CYP2C19 inhib,CYP2C19 act,EphB4 antag
Cc1cccc2nc(CSCc3ccco3)cn12,0,1,64*,0.4,6
Oc1ccc(N=Cc2ccc(-c3cccs3)s2)cc1,-17,1.2,-1,1,-12
COc1ccc(-c2cc(C(F)(F)F)nc(N3CCN(c4ccc(F)cc4)CC3)n2)cc1OC,-1,1,11,0.9,-1
C=CCN(CC=C)C(=O)C(=O)c1cc(C)n(-c2ccc([N+](=O)[O-])cc2)c1C,44,0.6,98*,0,2
O=S(=O)(c1ccc2ccccc2c1)N1CCN(S(=O)(=O)N2CCCCC2)CC1,-27,1.3,4,1,5
N#CC1=C2SCN(Cc3ccco3)CN2C(=O)CC1c1ccc(Cl)cc1 (stereo not drawn),70*,0.3,61*,0.4,2
Cc1cc(NCCCn2ccnc2)n2c(nc3ccccc32)c1C#N,83*,0.2,77*,0.2,1
CCNC(=O)c1sc(-c2ccccc2)nc1C,-10,1.1,56*,0.4,-3
CCCCCOc1ccccc1C(=O)NCC(=O)O,7,0.9,10,0.9,-1
Cc1nc(C)c(-c2csc(NCc3ccccc3)n2)s1,17,0.8,83*,0.2,-4
O=C(CCC(=O)OCC(=O)c1ccc(Cl)cc1)NC1CCCCC1,22,0.8,4,1,-5
CC(C)(C)C(=O)CNS(=O)(=O)c1ccc(S(=O)(=O)NC2CCCC2)cc1,47,0.5,89*,0.1,0
O=C(O)C1CCCCC1C(=O)NCCC(c1ccccc1)c1ccccc1 (stereo not drawn),31,0.7,-2,1,1
CCOC(=O)C1CCCN(C(=O)c2cn(C)c(=O)c3cc(OC)c(OC)cc23)C1 (stereo not drawn),.,.,.,.,7
CC(=O)NC(CCS(C)(=O)=O)C(=O)Nc1ccccc1 (stereo not drawn),-8,1.1,-7,1.1,3
Cc1nc(CS(=O)c2ccc(Cl)cc2)cc(NCc2ccc(Cl)cc2Cl)n1 (stereo not drawn),96*,0,91*,0.1,-3
CC(=O)c1nn(-c2cccc(Br)c2)cc1C(=O)c1ccc(C)cc1,61*,0.4,-4,1,3
Cc1cc(C(=O)Nc2ccccn2)no1,-4,1,-13,1.1,-3
Cn1c(Sc2nc3ccccc3n2C)nc2ccccc21,53*,0.5,95*,0.1,8
CC(O)CNc1nc2c(c(=O)n(C)c(=O)n2C)n1C/C=C/c1ccccc1 (stereo not drawn),15,0.9,50,0.5,1
CCc1ccc(N(C)S(=O)(=O)c2ccc3[nH]cc(C(=O)NCCN4CCOCC4)c(=O)c3c2)cc1,60*,0.4,24,0.8,-3
N#Cc1nc(N2CCCC2)nc(N2CCCC2)n1,14,0.9,2,1,-6
COc1ccc2nc(NS(=O)(=O)c3ccc(NC(C)=O)cc3)sc2c1,30,0.7,-12,1.1,.
O=C(CC1CCCCC1)NCCCN1CCOCC1,-17,1.2,-26,1.3,-1
CCc1ccc(OCC(O)CN2CCN(c3ccccc3)CC2)cc1 (stereo not drawn),16,0.8,67*,0.3,-9
SMILES,CYP2C9 inhib,CYP2C9 activ,CYP2C19 inhib,CYP2C19 act,EphB4 antag
O=C(NCCNC(=O)c1ccco1)c1cccc(F)c1,3,1,-4,1,.
C=CCn1c(COc2ccccc2)nnc1SC(C)C(=O)N/N=C/c1cc(Cl)ccc1O (stereo not drawn),50*,0.5,35,0.6,-1
CCCCN(CCCC)S(=O)(=O)c1ccc(NC(=O)Cc2cccs2)cc1,89*,0.1,66*,0.3,0
Cc1nc2ccc(NC(=O)c3cccs3)cc2c(=O)n1Cc1ccc(Cl)cc1,68*,0.3,79*,0.2,0
Cn1c(NCc2ccccc2)nc2c1c(=O)n(Cc1ccc(Br)cc1)c(=O)n2C,97*,0,89*,0.1,0
C=CCC(C=C)S(=O)(=O)c1ccc(C)cc1 (stereo not drawn),14,0.9,87*,0.1,1
O=C(NCCc1ccc(Cl)cc1)C1CCN(S(=O)(=O)c2cccc3nonc23)CC1,-151,2.5*,26,0.7,-4
Cc1ccc(CN2C(=O)C(C)(C)Oc3ccc(C(=O)N4CCCCC4)cc32)cc1,57*,0.4,30,0.7,-4
CC(C)OC(=O)c1nnc(Cc2ccc(F)cc2)o1,2,1,89*,0.1,.
Cn1c(=O)oc2cc(S(=O)(=O)NCCC(=O)NCCc3ccccc3)ccc21,-12,1.1,72*,0.3,.
CC(C)c1nc(SCC(=O)N2CCCc3ccccc32)c2c(=O)n(C)c(=O)n(C)c2n1,33,0.7,-13,1.1,1
CCc1ccc2[nH]c(=O)c(C(c3nnnn3Cc3ccc(OC)cc3)N3CCOCC3)cc2c1 (stereo not drawn),48,0.5,15,0.8,2
Cn1c(CCNC(=O)c2ccco2)nc2cc(NS(=O)(=O)c3ccccc3)ccc21,56*,0.4,31,0.7,6
CN1CCC(=NNC(=O)C(=O)NC(C)(C)C)CC1,55*,0.4,31,0.7,0
O=C(CN(Cc1ccc2c(c1)OCO2)C(=O)CNS(=O)(=O)c1ccccc1)NCC1CCCO1 (stereo not drawn),9,0.9,21,0.8,-4
Cc1ccc(SCC(=O)Nc2cccc(C(=O)NC(C)(C)C)c2)cc1,58*,0.4,27,0.7,-1
Cc1ccc(S(=O)(=O)Oc2ccc(C)cc2/C=N/N=C2\NC(=O)C(C)S2)cc1 (stereo not drawn),.,.,.,.,9
CCn1c(=N)n(CCOc2ccc(OC)cc2)c2ccccc21,-4,1,24,0.8,3
CC(C)(C)c1ccc(OCC(=O)N/N=C/c2cc(Br)ccc2OC(=O)c2ccco2)cc1,7,0.9,15,0.8,-6
O=C(CCCN1C(=O)c2ccccc2C1=O)Oc1ccc(F)cc1,6,0.9,65*,0.3,-4
CCOC(=O)c1c(C)[nH]c(C(=O)COC(=O)CN2C(=O)C3CCCCC3C2=O)c1C (stereo not drawn),26,0.7,37,0.6,8
CCCCNC(=O)c1ccc(NS(=O)(=O)c2ccccc2)cc1,93*,0.1,35,0.7,1
CC(=O)NCCn1c(SCC(=O)OCc2ccccc2)nc2ccccc2c1=O,52*,0.5,86*,0.1,0
CCCCn1c(SCC(=O)Nc2cc(C)on2)nc2ccccc2c1=O,10,0.9,18,0.8,-5
COC(=O)c1cscc1NC(C)=O,-3,1,6,0.9,8
O=C(CCCC(=O)OCC1CCCO1)OCC1CCCO1 (stereo not drawn),38,0.6,-1,1,0
Fc1ccc(Br)cc1C1C=C(c2ccc(Br)cc2)Nc2ncnn21 (stereo not drawn),56*,0.4,87*,0.1,6
CCC(c1nnnn1Cc1ccco1)N1CCN(c2cc(Cl)ccc2C)CC1 (stereo not drawn),59*,0.4,19,0.8,-2
CCSc1nc(N)c2c(C)c(C)sc2n1,.,.,.,.,-5
